The values that follow come from PubChem BioAssay AID1645849 (National Center for Advancing Translational Sciences (NCATS), 2021).

Results filed as inconclusive are left out. The source made the active and inactive calls. The call rests on the fitted dose curve; in most records, active means well fitted inhibition curve with a large enough effect in the repeat runs; inconclusive means weak or mixed curves; inactive means no such curve, though single readings can be large or run the other way.

The experiment in a line: Comparison of Janus kinase inhibitors to block the type I interferon pathway in human skeletal muscle cells: JAK inhibition assay. Particulars: IFN pathway HiBiT reporter; series mostly up to 45.9 µM. An excerpt: Assay Submitter: Travis B. Kinder Ph.D.
National Center for Advancing Translational Sciences (NCATS)
The family of Janus kinases (JAK1, JAK2, JAK3, TYK2) mediate signal transduction from cytokine receptors through phosphorylation and activation of intracellular signaling pathways and transcription factors. Small molecule antagonists of JAKs (jakinibs) have been developed with varying selectivity for the use in malignancies and immune regulation. […] We have assayed a library of 48 jakinibs for their ability to inhibit the JAK1/TYK2-dependent type I interferon (IFN) - major histocompatibility complex (MHC) class I pathway in human skeletal muscle cells genome-engineered to fuse a pro-luminescent HiBiT peptide to endogenous MHC class I.
The assay utilized CRISPR/Cas9 genome-engineered immortalized human myoblasts, C25cl48, where a pro-luminescent reporter HiBit was fused to the C-terminus of endogenous MHC class I allele HLA-B*08:01 (HLA-B HiBit myoblasts) (Kinder et al., 2020). HiBit is an 11 amino acid fragment of NanoLuc luminescent reporter (Promega Corporation), and when complexed to the larger LgBit fragment, the reconstituted enzyme produces light in the presence of furimazine substrate. Briefly, HLA-B HiBit myoblasts were plated into 1536-well plates, treated with 4.0 ng/ml human IFN-beta and 48 jakinibs in an 11-point, 1:3 titration with a high final concentration of 46 uM. After 24 hrs of treatment, cells were assayed by Nano-Glo HiBiT Lytic Detection System (Promega) and luminescence measured by a ViewLux 1430 Ultra HTS (Perkin Elmer).
Kinder TB, Dranchak PK, Inglese J. High-Throughput Screening to Identify Inhibitors of the Type I Interferon-Major Histocompatibility Complex Class I Pathway in Skeletal Muscle. ACS Chem Biol. 2020 Jul 17;15(7):1974-1986. doi: 10.1021/acschembio.0c00343
PROTOCOL TABLE (as described by Inglese et al., 2007)
SEQUENCE No. (e.g., 1, 2, 3, etc.); PARAMETER (e.g., Cells, Incubation, Reagent, etc.); VALUE; DESCRIPTION
1a; Cells; 5 uL; Seed 250 cells/well with a Multidrop Combi (Thermo Scientific) into two Greiner 1536 well white/solid bottom, high base, TC plates (789173-F) in 5 ul/well of growth medium (GM) without dexamethasone into columns 1+2
1b; Cells; 5 uL; Seed 250 cells/well with a Multidrop Combi (Thermo Scientific) into two Greiner 1536 well white/solid bottom, high base, TC plates (789173-F) in 5 ul/well of GM without dexamethasone + 4 ng/ml IFN-beta into columns 3 - 48. Add metal lids with gas-exchange holes
2; Incubate; 30 min; Incubate at 37C, 5% CO2, 95% RH
3; Compounds; 23 nl; Transfer DMSO control and library compounds in DMSO with Pin Tool (Wako)
4; Incubate; 24 hrs; Incubate at 37C, 5% CO2, 95% RH
5; Dispense; 2.5 ul; Add HiBit lytic reagent with a BioRAPTR FRD (Beckman Coulter)
6; Incubate; 10 min; Incubate in the dark at ambient temperature for lysis
7; Detector; 5 sec; Measure luminescence with ViewLux 1430 Ultra HTS (Perkin Elmer). Settings: Exposure = 5 sec, Gain = High, Speed = Slow, Binning = 2X
NOTES (numbers refer to sequence above)
1; HLA-B HiBit myoblasts cultured in GM - 4:1 ratio DMEM Glutamax (Thermo Fisher, 10566) : M199 (Thermo Fisher, 11150), 10% FBS (Hyclone Standard), 1% Pen/Strep, 50 ug/ml fetuin, 10 ng/ml hEGF, 1 ng/ml bhFGF, 10 ug/ml insulin, 0.4 ug/ml dexamethasone (supplements from Promocell, C-39360). […] Recombinant human IFN-beta (Peprotech, 300-02BC) was reconstituted in water, diluted in GM, and aliquots stored at -80C until day of use.
3; Control plate contained DMSO in columns 1 and 4, digitonin (Sigma, D141) cytotoxicity control in DMSO at 20 mM in column 2, and ruxolitinib (Selleckchem, S1378) inhibitor control in DMSO 16-point, 1:2 titration, high concentration = 17 mM in column 3. Digitonin and ruxolitinib stocks were reconstituted at 20 and 50 mM in DMSO and aliquots stored at -20C. Forty-eight compounds were added in an 11-point, 1:3 titration with a high final concentration of 46 uM by Pintool (Wako) from one library plates and one DMSO control plate
[…]
In the case of `C=CC(=O)N1C[C@H](Nc2ncnc3[nH]ccc23)CC[C@@H]1C`, the Potency result is “inactive”.
The figure for `Cc1oncc1C(=O)Nc1ccc(C(F)(F)F)cc1` is 17.2 µM (active); for `COc1cc2ncnc(Nc3ccc(O)cc3)c2cc1OC` it is “inactive”; for `CC(C)(C)c1nc2c3cc[nH]c(=O)c3c3cc(F)ccc3c2[nH]1` it is 1.26 µM (active).
Turning to `CN(C)c1ccc(Nc2nc(N)n(C(=O)c3c(F)cccc3F)n2)cc1`, the Potency was 6.58 µM (active).
In the case of `CN1CCN(c2cccc(Nc3nc4c(-c5ccc(S(C)(=O)=O)cc5)cccn4n3)c2)CC1`, the Potency was 3.06 µM (active).
With `CCS(=O)(=O)N1CC(CC#N)(n2cc(-c3ncnc4[nH]ccc34)cn2)C1`, the Potency was 1.31 µM (active).
As for `CC(C)N(CCC(=O)c1ccc2ccccc2c1)Cc1ccccc1`, the Potency is 14.2 µM (active).
For the compound `Cc1cc(Nc2cc(NC(=O)c3c(Cl)cccc3Cl)ccn2)nc(N)n1`, the Potency was 2.16 µM (active).
Take `Cc1cc(Nc2nc(N[C@@H](C)c3ccc(F)cc3)c(C#N)cc2F)n[nH]1`: the Potency was 1.08 µM (active).
The result for `Cc1cc(Nc2nc(N[C@@H](C)c3ncc(F)cn3)ncc2Cl)n[nH]1` reads 1.47 µM (active); that for `O=C(Nc1nc2cccc(-c3ccc(CN4CCS(=O)(=O)CC4)cc3)n2n1)C1CC1`, 15.3 µM (active); that for `C1=C/COCc2cc(ccc2OCCN2CCCC2)Nc2nccc(n2)-c2cccc(c2)COC/1`, 2.16 µM (active).
As for `Cc1cc(Nc2cc(CN3CCOCC3)c3nc(C)c(Cc4ccc(Cl)cc4F)n3n2)n[nH]1`, the Potency was 14.2 µM (active).
For `COc1nsc(NC(=O)N2C[C@H]3CC(N(C)c4ncnc5[nH]ccc45)C[C@H]3C2)n1` (some centres undefined), the Potency is 0.432 µM (active).
In the case of `CC[C@@H]1CN(C(=O)NCC(F)(F)F)C[C@@H]1c1cnc2cnc3[nH]ccc3n12`, the Potency is 0.33 µM (active).
In the case of `CCC[C@H](NC(=O)/C(C#N)=C/c1cccc(Br)n1)c1ccccc1`, the Potency is 7.39 µM (active).
For `O=C(Nc1ccnc(NC(=O)C2CC2)c1)c1c(Cl)cccc1Cl`, the Potency was 4.48 µM (active).
Take `CNS(=O)(=O)CC1CCC(N(C)c2ncnc3[nH]ccc23)CC1` (centres undefined): the Potency was 4.66 µM (active).
The result for `CCS(=O)(=O)N1CCN(c2ccc(Nc3ncc(C(N)=O)c(NC4CC4)n3)cc2)CC1` reads 0.93 µM (active); that for `CCCS(=O)(=O)NC1CC(N(C)c2ncnc3[nH]ccc23)C1` (centres undefined), 3.7 µM (active); that for `Fc1cc(-c2cccc3ncc(-c4cnn(C5CCNCC5)c4)nc23)cc(F)c1CN1CCOCC1`, 17.9 µM (active).
Regarding `CC(=O)Nc1cc(Oc2ccc3c(nc(Nc4ccc(F)cc4F)n3C)c2C)ccn1`, the Potency was 0.37 µM (active).
Regarding `Cc1cnc(Nc2ccc(OCCN3CCCC3)cc2)nc1Nc1cccc(S(=O)(=O)NC(C)(C)C)c1`, the Potency was 3.56 µM (active).
In the case of `[2H]C([2H])([2H])NC(=O)c1nnc(NC(=O)C2CC2)cc1Nc1cccc(-c2ncn(C)n2)c1OC`, the Potency is 0.0711 µM (active).
As for `NC(=O)c1nc(-c2c(F)cccc2Cl)oc1Nc1ccc(C(=O)N2CCOCC2)cc1`, the Potency was 5.23 µM (active).
Take `C[C@@]12O[C@@H](C[C@]1(O)CO)n1c3ccccc3c3c4c(c5c6ccccc6n2c5c31)CNC4=O`: the Potency is 0.415 µM (active).
Take `Cc1cnc(Nc2ccc(N3CCN(C)CC3)cc2)nc1Nc1cccc(S(=O)(=O)NC(C)(C)C)c1`: the Potency was 2.43 µM (active).
Consider `CC1(C)CN(C(=O)c2ccc(-c3cccc4nc(NC(=O)C5CC5)nn34)cc2)C1`, for which the Potency was 7.67 µM (active).
For `Cn1cc(Nc2nccc(N3C[C@H]4CC[C@@H](C3)N4C(=O)[C@@H]3CC3(F)F)n2)cn1`, the Potency was 3.56 µM (active).
In the case of `N#CCC1(n2cc(-c3ncnc4[nH]ccc34)cn2)CN(C2CCN(C(=O)c3ccnc(C(F)(F)F)c3F)CC2)C1`, the Potency is 0.861 µM (active).
As for `CC[C@@](C)(Nc1ccnc(-c2c[nH]c3ncccc23)n1)C(=O)NCC(F)(F)F`, the Potency was 8.29 µM (active).
As to `NC(=O)c1cnc2[nH]ccc2c1NC1C2CC3C[C@H]1CC(O)(C3)C2` (some centres undefined), the Potency was 1.72 µM (active).
On to `N#CCNC(=O)c1ccc(-c2ccnc(Nc3ccc(N4CCOCC4)cc3)n2)cc1`, for which the Potency is 4.48 µM (active).
For the compound `N#CC[C@H](C1CCCC1)n1cc(-c2ncnc3[nH]ccc23)cn1`, the Potency was 0.861 µM (active).
`N#C/C(=C\c1ccc(O)c(O)c1)C(=O)NCc1ccccc1`: the Potency result was “inactive”.
With `C[C@@H]1CCN(C(=O)CC#N)C[C@@H]1N(C)c1ncnc2[nH]ccc12`, the Potency is 2.16 µM (active).
In the case of `Cc1cnc(Nc2ccc(CN3CCOCC3)cc2)nc1Nc1cccc(S(=O)(=O)NC(C)(C)C)c1`, the Potency was 5.43 µM (active).
In the case of `Cc1cnc(Nc2cccc(CN3CCOCC3)c2)nc1Nc1cccc(S(=O)(=O)NC(C)(C)C)c1`, the Potency is 10 µM (active).
